Inconclusive results are not listed. Activity calls are given as the source filed them. How the source made its calls, unless noted: active means hit-call score of the fitted dose curve at least 0.9, where 1 is the maximum; inactive means score below 0.9.
What was measured:
[1] = CCTE_Mundy_HCI_Cortical_Synap_Neur_Matur_BPCount: CCTE's Synaptogenesis and Neurite Maturation Assay in rat cortical cells for Branch Point Count, Mundy Lab (AID 2284211)
Procedure, shortened: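 In this multiplexed morphology assay, cortical cells from rat receive chemicals at DIV 7 and are fixed at DIV 12, then immunostained and imaged; branch points are counted, with DMSO as baseline.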

[2] = CCTE_Mundy_HCI_Cortical_NOG_NeuriteCount: CCTE's Neurite Outgrowth Assay in rat cortical cells for Neurite Count, Mundy Lab (AID 2284212);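 further: cells fixed about two days after chemical exposure began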
Procedure, shortened: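 Rat cortical primary cells; compound added 2 h post-plating, 1/10 dilution of working solution. Anti-betaIII-tubulin/AF488 ICC; ArrayScan neurite count vs DMSO.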

[3] = CCTE_Mundy_HCI_Cortical_NOG_NeuriteLength: CCTE's Neurite Outgrowth Assay in rat cortical cells for Neurite Length, Mundy Lab (AID 2284213)
Procedure, shortened: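 First, rat primary cortical cells were plated and, 2 h later, given test chemical as a 1/10 dilution. Finally, βIII-tubulin immunostaining enabled automated imaging of neurite length.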

[4] = CCTE_Mundy_HCI_Cortical_Synap_Neur_Matur_NeuriteLength: CCTE's Synaptogenesis and Neurite Maturation Assay in rat cortical cells for Neurite Length, Mundy Lab (AID 2284214)
Procedure, shortened: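 DMSO-normalised neurite length, from high-content imaging of anti-MAP2-stained rat cortical cells fixed at DIV 12. Glia were suppressed with AraC (DIV 5) before chemical exposure from DIV 7.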

[5] = CCTE_Mundy_HCI_Cortical_Synap_Neur_Matur_NeuriteSpotCountPerNeuron: CCTE's Synaptogenesis and Neurite Maturation Assay in rat cortical cells for Neurite Spot Count per Neuron Count, Mundy Lab (AID 2284215)
Procedure, shortened: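 Synapse density is scored as synaptophysin spots along neurites per neuron in fixed rat cortical neurons, measured at DIV 12 after chemical dosing at DIV 7. DMSO is the negative control and activity baseline.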

[6] = CCTE_Mundy_HCI_Cortical_Synap_Neur_Matur_SynapseCount: CCTE's Synaptogenesis and Neurite Maturation Assay in rat cortical cells for Synapse Count, Mundy Lab (AID 2284218)
Procedure, shortened: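 Endpoint: synapses/neuron by HCI (synaptophysin puncta on MAP2-labelled neurites, Hoechst nuclei). Rat primary cortical cells, AraC DIV 5, dosed DIV 7, fixed DIV 12; DMSO negative control.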

[7] = CCTE_Mundy_HCI_hN2_NOG_NeuriteCount: CCTE's Neurite Outgrowth Assay in human hN2 cells for Neurite Count, Mundy Lab (AID 2284219; active means hit-call score of the fitted dose curve at least 0.9, where 1 is the maximum)
Procedure, shortened: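 In this morphology assay, hNP1-derived neurons received test chemical 2 h post-plating and were fixed two days later in warm paraformaldehyde/sucrose containing Hoechst 33342. Neurites, labelled by rabbit anti-βIII-tubulin (1:800) and Alexa Fluor-488 (1:500), were counted automatically.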

[8] = CCTE_Mundy_HCI_hN2_NOG_NeuriteLength: CCTE's Neurite Outgrowth Assay in human hN2 cells for Neurite Length, Mundy Lab (AID 2284220; active means hit-call score of the fitted dose curve at least 0.9, where 1 is the maximum)
Procedure, shortened: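 Read-out is neurite length from high-content imaging of βIII-tubulin/Alexa Fluor-488-labelled neurons, referenced to DMSO controls.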

[9] = CCTE_Mundy_HCI_hN2_NOG_NeuronCount: CCTE's Neurite Outgrowth Assay in human hN2 cells for Neuron Count, Mundy Lab (AID 2284221; active means hit-call score of the fitted dose curve at least 0.9, where 1 is the maximum)
Procedure, shortened: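 Read-out is the number of betaIII-tubulin-positive neurons imaged by automated high-content analysis, with DMSO as negative control.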

[10] = CCTE_Mundy_HCI_Cortical_Synap_Neur_Matur_NeuriteCount: CCTE's Synaptogenesis and Neurite Maturation Assay in rat cortical cells for Neurite Count, Mundy Lab (AID 2284222);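 further: exposure from day 7 to day 12 in vitro with readout at day 12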
Procedure, shortened: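 Primary rat cortical cells were plated, treated with AraC at DIV 5, then exposed to chemicals from DIV 7 through DIV 12. After fixation and immunostaining for MAP2 and synaptophysin, imaging quantified neurites, with DMSO as the negative control.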

[11] = CCTE_Mundy_HCI_Cortical_Synap_Neur_Matur_CellBodySpotCount: CCTE's Synaptogenesis and Neurite Maturation Assay in rat cortical cells for Cell Body Spot Count, Mundy Lab (AID 2284223)
Procedure, shortened: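 Synapse number at neuronal cell bodies was quantified as synaptophysin puncta per neuron in rat cortical cultures exposed from DIV 7 to DIV 12. Values were normalised to DMSO.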

[12] = CCTE_Mundy_HCI_Cortical_NOG_BPCount: CCTE's Neurite Outgrowth Assay in rat cortical cells for Branch Point Count, Mundy Lab (AID 2284237)
Procedure, shortened: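 Measured 50.33 h after dosing, this morphology endpoint uses rat primary cortical cultures labelled for betaIII-tubulin. Branch points are quantified by high-content imaging, with DMSO as negative control and baseline.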

[13] = CCTE_Mundy_HCI_hNP1_Casp3_7: CCTE's Caspase-Glo 3/7 Assay in human neuroprogenitor cells for Apoptosis, Mundy Lab (AID 2284240)
Procedure, shortened: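 Luminescent caspase-3/7 readout, 26.5 h post-dose, in human neural progenitor cells from WA09 embryonic stem cells. Cells grew 40–44 h at 37 °C, 5% CO2 before chemical addition. Activity analysed as signal increase over DMSO baseline.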

[14] = CCTE_Mundy_HCI_hNP1_CellTiter: CCTE's Cell Titer-Glo 2 Assay in human neuroprogenitor cells for Viability, Mundy Lab (AID 2284241; active means hit-call score of the fitted dose curve at least 0.9, where 1 is the maximum)
Procedure, shortened: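 Viability read as luminescent ATP content (CellTiter-Glo, 30 min room temperature) twenty-four hours after dosing, relative to DMSO. Cells: WA09-derived hNP1 neuroprogenitors on poly-L-ornithine/laminin, plated 40 to 44 hours before chemical.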

[15] = CCTE_Mundy_HCI_Cortical_Synap_Neur_Matur_NeuronCount: CCTE's Synaptogenesis and Neurite Maturation Assay in rat cortical cells for Neuron Count, Mundy Lab (AID 2284242; active means hit-call score of the fitted dose curve at least 0.9, where 1 is the maximum)
Procedure, shortened: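 Measured at DIV 12: fluorescently labelled neurons (Hoechst nuclei, MAP2) in rat primary cortical cultures, counted by high-content imaging. AraC suppressed glia from DIV 5; DMSO served as negative control.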

[16] = IUF_NPC2c_oligodendrocyte_migration_120hr: Leibniz Research Institute for Environmental Medicine (IUF) 120-hour Neural Progenitor Cell Migration Assay for Oligodendrocyte Migration (NPC2c) (AID 2284297);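 further: O4-positive oligodendrocyte migration distance divided by radial glia migration distance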
Procedure, shortened: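 Primary hNPC spheres migrating on extracellular matrix, exposed five days to a 7-point dilution series with solvent control. Oligodendrocyte migration was scored by high-content imaging of O4 immunostaining and expressed relative to radial glia distance.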

[17] = IUF_NPC2a_radial_glia_migration_120hr: Leibniz Research Institute for Environmental Medicine (IUF) 120-hour Neural Progenitor Cell Migration Assay for Radial Glia Migration (NPC2a) (AID 2284298)
Procedure, shortened: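 In this multiplexed test, fetal hNPC spheres migrate radially on poly-D-lysine/laminin in N2 medium (37C, 5% CO2, pH 7.2-7.6) under continuous compound exposure over five days. Migration is scored at 120 h from automated Hoechst nuclear imaging.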

[18] = IUF_NPC2a_radial_glia_migration_72hr: Leibniz Research Institute for Environmental Medicine (IUF) 72-hour Neural Progenitor Cell Migration Assay for Radial Glia Migration (NPC2a) (AID 2284299)
Procedure, shortened: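 Spheres of human primary neural progenitors migrate on poly-D-lysine/laminin under compound exposure at 37C, 5% CO2. The 72 h radial glia migration distance comes from brightfield images, measured manually.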

[19] = IUF_NPC2b_neuronal_migration_120hr: Leibniz Research Institute for Environmental Medicine (IUF) 120-hour Neural Progenitor Cell Migration Assay for Neuron Migration (NPC2b) (AID 2284300)
Procedure, shortened: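 Neurons identified by TUBB3 immunostaining and Hoechst nuclei; migration distance measured automatically on fixed wells at 120 h, normalized to glia migration. Exposure spanned five days of differentiation in N2 medium, seven test concentrations.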

[20] = IUF_NPC3_neuronal_differentiation_120hr: Leibniz Research Institute for Environmental Medicine (IUF) 120-hour Neuronal Differentiation Assay (NPC3) (AID 2284301)
Procedure, shortened: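 hNPC spheres, PDL/laminin, DMEM/F12 3:1 + 1% N2, 37C, 5% CO2; 7 concentrations + solvent control, 5 d exposure, half-change day 3. Fix 120 h; TUBB3/Hoechst ICC, CNN neuron calling; % neurons vs nuclei, DMSO-normalized.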

[21] = IUF_NPC4_neurite_length_120hr: Leibniz Research Institute for Environmental Medicine (IUF) 120-hour Neuronal Morphology Assay for Neurite Length (NPC4) (AID 2284302)
Procedure, shortened: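 hNPC spheres (0.3 mm, fetal brain GW 16-19) on PDL/laminin, DMEM:F12 3:1 + 1% N2, 37C 5% CO2; 7 concs + solvent control, day 0-5, half medium change d3; fix 120 h, TUBB3 ICC, mean neurite length um vs DMSO.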

[22] = IUF_NPC5_oligodendrocyte_differentiation_120hr: Leibniz Research Institute for Environmental Medicine (IUF) 120-hour Oligodendrocyte Differentiation Assay (NPC5) (AID 2284304; active means hit-call score of the fitted dose curve at least 0.9, where 1 is the maximum;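 further: primary human fetal neural progenitor spheres plated to migrate and differentiate; share of O4-positive cells among Hoechst nuclei found by CNN image analysis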)
Procedure, shortened: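 Human primary NPC neurospheres migrating and differentiating on laminin for 120 h under continuous compound exposure (serial dilution, solvent control). Endpoint: percent O4+ oligodendrocytes among Hoechst nuclei, detected by CNN image analysis, with DMSO as negative control.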

[23] = IUF_NPC2-5_cytotoxicity_72hr: Cytotoxicity Assessment at 72 hours in the Leibniz Research Institute for Environmental Medicine (IUF) Neural Progenitor Cell Migration and Differentiation Assay for Cytotoxicity (NPC2-5) (AID 2284306; active means hit-call score of the fitted dose curve at least 0.9, where 1 is the maximum;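 further: LDH release into supernatant measured by resorufin fluorescence marking membrane damage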)
Procedure, shortened: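 hNPC spheres (0.3 mm), PDL/laminin, DMEM/F12 3:1 + 1% N2; cpd from d0, 7 concs + SC, DMSO max 0.1%; half-medium refresh d3. Readout: supernatant LDH via resorufin fluorescence (RFU), 72 h; gain-of-signal fit.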

[24] = IUF_NPC2-5_cytotoxicity_120hr: Cytotoxicity Assessment at 120 hours in the Leibniz Research Institute for Environmental Medicine (IUF) Neural Progenitor Cell Migration and Differentiation Assay (NPC2-5) (AID 2284307; active means hit-call score of the fitted dose curve at least 0.9, where 1 is the maximum)
Procedure, shortened: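 Fluorescence (RFU) from LDH-driven resazurin reduction in medium supernatants measured loss of membrane integrity after 120 h of compound exposure of differentiating primary human neural progenitor spheres on an extracellular matrix.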

[25] = IUF_NPC2-5_cell_number_120hr: Cell Number Assessment at 120 hours in the Leibniz Research Institute for Environmental Medicine (IUF) Neural Progenitor Cell Migration and Differentiation Assay (NPC2-5) (AID 2284308);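 further: count of Hoechst-stained nuclei in migration zone around plated human neural progenitor spheres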
Procedure, shortened: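 Cell number is taken as all Hoechst-positive nuclei detected in the area into which cells migrate out of the sphere, scored at 120 h and referenced to DMSO solvent control, which was kept at no more than 0.1%.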

[26] = IUF_NPC2-5_viability_120hr: Viability Assessment at 120 hours in the Leibniz Research Institute for Environmental Medicine (IUF) Neural Progenitor Cell Migration and Differentiation Assay (NPC2-5) (AID 2284312)
Procedure, shortened: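 Human fetal neural progenitor spheres (0.3 mm) plated on poly-D-lysine/laminin in N2 differentiation medium, exposed 120 h with half-medium refresh at day 3. Viability by alamar blue resazurin fluorescence; 7 concentrations, DMSO max 0.1%.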

[27] = IUF_NPC1_cytotoxicity_72hr: Cytotoxicity Assessment at 72 hours in the Leibniz Research Institute for Environmental Medicine (IUF) Neural Progenitor Cell Proliferation Assay (NPC1) (AID 2284332; active means hit-call score of the fitted dose curve at least 0.9, where 1 is the maximum;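 further: rising LDH signal means more cytotoxicity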)
Procedure, shortened: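 Readout is fluorescence from LDH-dependent resazurin conversion, sampled from culture medium after compound contact lasting 72 h. Each well holds one 0.25-0.35 mm human progenitor sphere kept at 37C, 5% CO2 with EGF and FGF.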

Measured: outcome

C[C@H](CS)C(=O)N1CCC[C@H]1C(=O)O
inactive: [1] | [2] | [3] | [4] | [5] | [6] | [7] | [8] | [9] | [10] | [11] | [12] | [13] | [14] | [15] | [16] | [17] | [18] | [19] | [20] | [21] | [22] | [23] | [24] | [25] | [26] | [27]
